# Experimental data reported in article PMC7862700, “An all-to-all approach to the identification of sequence-specific readers for epigenetic DNA modifications on cytosine”.
# What was measured:
# Assay in all cases: DAPPL (digital affinity profiling via proximity ligation, sequencing); 10 mM Tris-HCl pH 7.5, 50 mM NaCl, 1 mM DTT, 4% glycerol, room temperature, 30 min; GST-TFs on glutathione beads, 16-mer random dsDNA library, 0.1% formaldehyde crosslink after washing; high values mean tight binding
# Settings in all cases: protein: recombinant; tags: N-terminal GST; dsDNA, one strand shown
# FLI1 = molecular target: T1, FLI1 (Homo sapiens, UniProt Q01543 1-452)
# T1 sequence: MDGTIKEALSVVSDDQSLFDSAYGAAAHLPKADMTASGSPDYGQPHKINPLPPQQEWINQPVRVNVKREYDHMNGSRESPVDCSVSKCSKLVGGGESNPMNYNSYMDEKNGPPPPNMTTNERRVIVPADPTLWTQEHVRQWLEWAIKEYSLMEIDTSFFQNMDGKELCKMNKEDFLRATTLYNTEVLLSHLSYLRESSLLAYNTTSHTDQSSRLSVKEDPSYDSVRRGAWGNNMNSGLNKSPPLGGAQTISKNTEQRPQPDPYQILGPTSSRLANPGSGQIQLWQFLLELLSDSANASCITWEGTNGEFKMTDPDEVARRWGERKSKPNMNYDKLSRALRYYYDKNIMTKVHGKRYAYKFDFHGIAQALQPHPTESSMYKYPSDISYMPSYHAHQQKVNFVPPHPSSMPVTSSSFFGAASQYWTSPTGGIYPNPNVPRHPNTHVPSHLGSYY
# In short: (§1)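 Binding signal is defined as a hexamer's read frequency for one factor over its frequency for the tag-only sample. To obtain reads, GST-fused human transcription factors were expressed in yeast, captured on glutathione beads, barcoded with DNA and pooled with that sample. Pools met 200 nmole of a 16-mer random double-stranded DNA library in Tris/NaCl/DTT/glycerol buffer for 30 min at room temperature before washing, 0.1% formaldehyde crosslinking, proximity ligation (BsaI/T4 ligase, 1 h, 37 °C), PCR and Illumina NextSeq500 sequencing.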
# ELK1 = molecular target: T2, ELK1 (Homo sapiens, UniProt P19419 1-428)
# T2 sequence: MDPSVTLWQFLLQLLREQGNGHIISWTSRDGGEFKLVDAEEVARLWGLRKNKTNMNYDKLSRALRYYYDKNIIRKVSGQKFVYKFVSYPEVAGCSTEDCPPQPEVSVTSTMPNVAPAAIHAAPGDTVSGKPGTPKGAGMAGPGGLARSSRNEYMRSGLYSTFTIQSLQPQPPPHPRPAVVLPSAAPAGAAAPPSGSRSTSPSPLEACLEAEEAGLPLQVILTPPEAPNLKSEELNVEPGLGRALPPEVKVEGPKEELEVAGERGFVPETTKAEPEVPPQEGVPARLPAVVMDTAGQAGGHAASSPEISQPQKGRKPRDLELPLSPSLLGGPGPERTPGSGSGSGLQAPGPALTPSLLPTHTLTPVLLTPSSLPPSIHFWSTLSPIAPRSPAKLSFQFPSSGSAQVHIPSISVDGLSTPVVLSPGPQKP
# In short: as §1
# GABPA = molecular target: T3, GABPA (Homo sapiens, UniProt Q06546 1-454)
# T3 sequence: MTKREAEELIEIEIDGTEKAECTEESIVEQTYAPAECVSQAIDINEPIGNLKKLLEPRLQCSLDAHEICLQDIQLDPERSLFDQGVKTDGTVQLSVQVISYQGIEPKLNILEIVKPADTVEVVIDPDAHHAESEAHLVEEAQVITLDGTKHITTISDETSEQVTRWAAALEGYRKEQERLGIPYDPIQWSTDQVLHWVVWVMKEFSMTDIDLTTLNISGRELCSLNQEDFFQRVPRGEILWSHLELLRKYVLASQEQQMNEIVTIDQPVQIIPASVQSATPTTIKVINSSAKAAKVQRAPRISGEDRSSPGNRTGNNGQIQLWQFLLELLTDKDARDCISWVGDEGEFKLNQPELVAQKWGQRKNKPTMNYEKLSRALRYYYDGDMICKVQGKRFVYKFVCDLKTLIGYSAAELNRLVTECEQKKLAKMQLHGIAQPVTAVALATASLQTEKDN
# In short: as §1
# ERG = molecular target: T4, ERG (Homo sapiens, UniProt P11308 1-479)
# T4 sequence: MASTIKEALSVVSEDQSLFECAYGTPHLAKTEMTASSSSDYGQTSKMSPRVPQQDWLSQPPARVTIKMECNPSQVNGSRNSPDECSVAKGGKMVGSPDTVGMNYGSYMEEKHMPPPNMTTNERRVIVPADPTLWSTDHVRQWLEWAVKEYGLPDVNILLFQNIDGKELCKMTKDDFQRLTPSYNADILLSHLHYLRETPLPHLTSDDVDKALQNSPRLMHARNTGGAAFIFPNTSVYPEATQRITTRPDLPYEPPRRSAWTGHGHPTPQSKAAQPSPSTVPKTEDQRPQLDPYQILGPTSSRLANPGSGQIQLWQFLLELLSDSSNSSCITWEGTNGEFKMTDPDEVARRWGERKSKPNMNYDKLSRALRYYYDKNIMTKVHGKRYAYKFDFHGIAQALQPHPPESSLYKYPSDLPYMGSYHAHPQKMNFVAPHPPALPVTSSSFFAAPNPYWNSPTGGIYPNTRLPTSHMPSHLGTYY
# In short: as §1
# ELF1 = ELF1 (Homo sapiens, UniProt P32519 1-619)
# In short: as §1
# EHF = molecular target: T5, EHF (Homo sapiens, UniProt Q9NZC4 1-300)
# T5 sequence: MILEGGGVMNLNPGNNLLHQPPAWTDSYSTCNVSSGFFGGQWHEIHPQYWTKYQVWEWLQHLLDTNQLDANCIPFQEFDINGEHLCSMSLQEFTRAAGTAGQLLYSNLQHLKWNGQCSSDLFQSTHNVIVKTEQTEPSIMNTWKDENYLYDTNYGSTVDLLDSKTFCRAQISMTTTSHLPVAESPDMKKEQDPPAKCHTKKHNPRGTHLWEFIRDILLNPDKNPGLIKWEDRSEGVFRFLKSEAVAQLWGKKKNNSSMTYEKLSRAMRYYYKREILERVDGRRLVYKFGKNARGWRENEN
# In short: as §1
# SPI1 = SPI1 (Homo sapiens, UniProt P17947 1-270)
# In short: as §1
# SPIB = SPIB (Homo sapiens, UniProt Q01892 1-262)
# In short: as §1
# ELK3 = molecular target: T6, ELK3 (Homo sapiens, UniProt P41970 1-407)
# T6 sequence: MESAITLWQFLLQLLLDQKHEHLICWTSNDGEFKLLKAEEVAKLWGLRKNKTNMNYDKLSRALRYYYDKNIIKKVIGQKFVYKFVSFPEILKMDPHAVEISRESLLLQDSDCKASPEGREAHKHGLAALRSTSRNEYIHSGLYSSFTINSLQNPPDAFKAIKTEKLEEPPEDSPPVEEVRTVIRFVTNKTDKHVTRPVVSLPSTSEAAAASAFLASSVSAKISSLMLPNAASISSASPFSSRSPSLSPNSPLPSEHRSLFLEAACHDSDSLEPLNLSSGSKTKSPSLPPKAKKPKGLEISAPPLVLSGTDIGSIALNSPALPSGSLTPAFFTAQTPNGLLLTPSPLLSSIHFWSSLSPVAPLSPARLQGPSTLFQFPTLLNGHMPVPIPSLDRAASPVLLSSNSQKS
# In short: as §1
# Sequence of ELF1 (P32519 whole entry): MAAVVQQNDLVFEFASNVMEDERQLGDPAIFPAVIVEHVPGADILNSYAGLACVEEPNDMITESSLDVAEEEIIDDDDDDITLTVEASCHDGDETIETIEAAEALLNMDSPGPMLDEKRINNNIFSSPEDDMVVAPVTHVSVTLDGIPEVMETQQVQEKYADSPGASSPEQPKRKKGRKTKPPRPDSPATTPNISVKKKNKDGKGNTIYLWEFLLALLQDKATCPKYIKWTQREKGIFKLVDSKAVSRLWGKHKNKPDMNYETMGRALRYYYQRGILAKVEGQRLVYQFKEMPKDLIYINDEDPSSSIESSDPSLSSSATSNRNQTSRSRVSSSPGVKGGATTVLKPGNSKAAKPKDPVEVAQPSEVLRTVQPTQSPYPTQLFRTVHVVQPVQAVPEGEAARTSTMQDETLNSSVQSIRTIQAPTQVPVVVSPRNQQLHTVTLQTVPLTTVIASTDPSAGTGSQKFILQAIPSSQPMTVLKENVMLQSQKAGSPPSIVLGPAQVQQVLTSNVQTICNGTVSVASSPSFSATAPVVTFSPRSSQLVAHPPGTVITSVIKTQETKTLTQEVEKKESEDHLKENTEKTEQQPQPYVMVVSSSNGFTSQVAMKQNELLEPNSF
# Sequence of SPIB (Q01892 whole entry): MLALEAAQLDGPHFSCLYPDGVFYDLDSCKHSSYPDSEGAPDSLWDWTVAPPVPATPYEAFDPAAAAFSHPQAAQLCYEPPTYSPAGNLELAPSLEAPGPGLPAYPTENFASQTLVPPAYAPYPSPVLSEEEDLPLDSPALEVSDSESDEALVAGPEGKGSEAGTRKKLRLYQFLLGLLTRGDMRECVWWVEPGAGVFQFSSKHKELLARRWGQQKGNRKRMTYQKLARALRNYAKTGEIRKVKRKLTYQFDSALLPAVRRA
sequence,measurement,setting,value
TTATAC,binding signal,FLI1,"1.55 fold enrichment (6-mer frequency, TF over GST control)"
same,binding signal,ELK1,"1.42 fold enrichment (6-mer frequency, TF over GST control)"
same,binding signal,GABPA,"1.39 fold enrichment (6-mer frequency, TF over GST control)"
same,binding signal,ERG,"1.35 fold enrichment (6-mer frequency, TF over GST control)"
same,binding signal,ELF1,"1.4 fold enrichment (6-mer frequency, TF over GST control)"
same,binding signal,EHF,"1.42 fold enrichment (6-mer frequency, TF over GST control)"
same,binding signal,SPI1,"1.3 fold enrichment (6-mer frequency, TF over GST control)"
same,binding signal,SPIB,"1.43 fold enrichment (6-mer frequency, TF over GST control)"
same,binding signal,ELK3,"1.35 fold enrichment (6-mer frequency, TF over GST control)"
